Measurements as given in PubChem BioAssay (Tox21).
Results filed as inconclusive are left out. A call without a number means that no potency is given here. Calls of active or inactive are those of the source. Unless noted, the call rests on the fitted dose curve; in most records, active means well fitted curve in the direction sought with a large enough effect in the repeat runs; inconclusive means weak or mixed curves; inactive means no such curve, though single readings can be large; an effect the other way counts as inactive or inconclusive.

How the values were obtained:
[1] = qHTS assay to identify small molecule antagonists of the estrogen related receptor (ERR) signaling pathway from Tox21 library - cell viability counter screen (AID 1224834); further: nearly all actives have a fitted effect of over 30% in size; further: potency means the concentration at half of the fitted maximal effect
Procedure, shortened: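 After 17.5 h of compound exposure at 37 C, ERR cells are incubated with CellTiter-Fluor for 30 min and fluorescence intensity serves as the viability measure.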

[2] = qHTS assay to identify small molecule agonists of the constitutive androstane receptor (CAR) signaling pathway - cell viability counter screen (AID 1224836); further: nearly all actives have a fitted effect of over 45% in size; further: potency means the concentration at half of the fitted maximal effect
Procedure, shortened: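 Cell viability multiplexed with the CAR agonist screen: CellTiter-Fluor fluorescence after 23 hr at 37 C. HepG2-CYP2B6-hCAR cells got compounds at 15 concentrations with PK11195 at 0.75 uM final.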

[3] = qHTS assay to identify small molecule antagonists of the constitutive androstane receptor (CAR) signaling pathway - cell viability counter screen (AID 1224837); further: nearly all actives have a fitted effect of over 45% in size; further: potency means the concentration at half of the fitted maximal effect
Procedure, shortened: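 Counter screen run in HepG2-CYP2B6-hCAR cells: 4 hr settle, compound titration (15 concentrations) with 50 nM CITCO, 23 hr at 37 C/5% CO2, CellTiter-Fluor fluorescence.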

[4] = qHTS assay to identify small molecule antagonists of the estrogen related receptor signaling pathway with the pleiotropic PPARgamma coactivator (PGC) from Tox21 10K library - cell viability counter screen (AID 1224840; active means well fitted cell-killing curve with a large enough effect in the repeat runs, not every such curve was filed as active; further: nearly all actives have a fitted effect of over 40% in size; further: potency means the concentration at half of the fitted maximal effect)
Procedure, shortened: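 Following seeding of 2,000 PGC/ERR cells/well and 6 hours' incubation, test compounds were delivered in DMSO. The plates then sat 17.5 hours at 37 C before a fluorogenic live-cell protease reagent (CellTiter-Fluor) was read after 30 min.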

[5] = qHTS assay to identify small molecule antagonists of the estrogen related receptor signaling pathway with the pleiotropic PPARgamma coactivator (PGC) from Tox21 10K library (AID 1224841; call rule not given here; further: actives are mostly falling curves and most rising ones were filed inactive; nearly all actives have a fitted effect of over 50% in size; further: potency means the concentration at half of the fitted maximal effect)
Procedure, shortened: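 qHTS antagonist format: PGC/ERR cells, 2k/well, compound in DMSO by pin transfer after 6 h attachment, 18 h treatment at 37 C, One-Glo luminescence read at 30 min.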

[6] = qHTS assay to identify small molecule agonists of the estrogen related receptor signaling pathway with the pleiotropic PPARgamma coactivator (PGC) from Tox21 10K library (AID 1224842); further: nearly all actives have a fitted effect of over 15% in size
Procedure, shortened: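 Luminescence from One-Glo (30 min, room temperature) measured after PGC/ERR cells had 18 h at 37 C with pinned compound (23 nL in DMSO). Cells had been seeded at 2,000 per well and pre-incubated 6 h.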

[7] = molecular target: Nuclear receptor subfamily 1 group I member 3 (Homo sapiens) (UniProt Q14994); test: qHTS assay to identify small molecule antagonists of the constitutive androstane receptor (CAR) signaling pathway (AID 1224838);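 further: HepG2 cells stably expressing hCAR with CYP2B6 luciferase reporter stimulated by CITCO; nearly all actives have a fitted effect of over 40% in size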; further: potency means the concentration at half of the fitted maximal effect
Nuclear receptor subfamily 1 group I member 3 (Homo sapiens), sequence (Q14994 whole entry, looked up): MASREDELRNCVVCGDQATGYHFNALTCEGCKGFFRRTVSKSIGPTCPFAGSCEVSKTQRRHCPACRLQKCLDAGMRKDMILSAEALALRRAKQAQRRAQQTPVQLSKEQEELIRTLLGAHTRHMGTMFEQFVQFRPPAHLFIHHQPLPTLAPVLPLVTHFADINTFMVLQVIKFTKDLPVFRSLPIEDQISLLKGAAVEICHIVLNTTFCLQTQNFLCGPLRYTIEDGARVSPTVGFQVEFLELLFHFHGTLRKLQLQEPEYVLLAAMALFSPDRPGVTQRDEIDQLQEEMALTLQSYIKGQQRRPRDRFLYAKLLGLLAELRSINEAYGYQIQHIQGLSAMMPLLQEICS
Procedure, shortened: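 Cell line: HepG2 double-stable for hCAR and CYP2B6-2.2kb reporter. Agonist: CITCO, 50 nM final. Compounds: 15 concentrations, 24 h, 37 C. Detection: ONE-Glo luminescence.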

[8] = molecular target: Nuclear receptor subfamily 1 group I member 3 (Homo sapiens) (UniProt Q14994); test: qHTS assay to identify small molecule agonists of the constitutive androstane receptor (CAR) signaling pathway (AID 1224839); further: nearly all actives have a fitted effect of over 15% in size; further: potency means the concentration at half of the fitted maximal effect
Procedure, shortened: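 Luminescent ONE-Glo read-out after 24 hr, 37 C exposure of double-stable HepG2-CYP2B6-hCAR reporter cells to a 15-point compound series, in the presence of 0.75 uM PK11195 (final).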

Row | SMILES | Potency [1] | Potency [2] | Potency [3] | Potency [4] | Potency [5] | Potency [6] | Potency [7] | Potency [8]
1 | Clc1cccc(SC2CCNCC2)n1 | inactive | inactive | inactive | inactive | inactive | inactive | – | –
2 | O=[N+]([O-])c1ccc(F)c([N+](=O)[O-])c1 | 34.7 µM (active) | 34.7 µM (active) | 34.7 µM (active) | 55 µM (active) | – | inactive | inactive | inactive
3 | ClCc1ccccc1 | inactive | inactive | inactive | inactive | – | – | inactive | inactive
4 | O=[N+]([O-])c1cc(C(F)(F)F)cc([N+](=O)[O-])c1Cl | 34.5 µM (active) | inactive | – | – | – | inactive | inactive | inactive
5 | C=CC(=O)OCC(C)O (stereo not given) | inactive | inactive | inactive | inactive | inactive | inactive | inactive | inactive
6 | O=C(O)COc1ccc(Cl)cc1 | inactive | inactive | inactive | inactive | inactive | inactive | – | inactive
7 | ClCc1cccc(Cl)c1 | inactive | inactive | inactive | inactive | – | inactive | – | –
8 | C[C@@H]1CC[C@H]2[C@@H](C)C(=O)O[C@@H]3O[C@@]4(C)CC[C@@H]1[C@]32OO4 | inactive | inactive | inactive | – | 1.88 µM (active) | inactive | inactive | –
9 | CCCCC(O)(Cn1cncn1)c1ccc(Cl)cc1Cl (stereo not given) | 54.4 µM (active) | – | 61.1 µM (active) | 54.4 µM (active) | – | inactive | inactive | –
10 | Cc1ccccc1C(=O)Nc1cccc(OC(C)C)c1 | inactive | inactive | inactive | inactive | – | – | – | –
11 | CNP(=O)(OC)Oc1ccc(C(C)(C)C)cc1Cl (stereo not given) | inactive | inactive | inactive | – | inactive | inactive | inactive | 48.6 µM (active)
12 | O=C(C(Cl)(Cl)Cl)C(Cl)(Cl)Cl | inactive | inactive | inactive | inactive | – | – | – | –
13 | CCOP(=S)(OCC)Oc1cc(Cl)c(Br)cc1Cl | inactive | inactive | inactive | inactive | – | – | – | 21.7 µM (active)
14 | O=[N+]([O-])C(Br)(CO)CO | inactive | inactive | – | – | inactive | – | – | inactive
15 | N#CCc1ccccc1 | inactive | inactive | inactive | inactive | – | – | inactive | inactive
16 | CN(N=O)c1ccc([N+](=O)[O-])cc1 | inactive | inactive | inactive | inactive | – | – | – | –
17 | ClCCCCBr | inactive | inactive | inactive | inactive | – | – | inactive | inactive
18 | COC(=O)C(Cl)C(=O)OC | inactive | inactive | inactive | inactive | – | – | inactive | inactive
19 | CCCCCCCCCCOC(=O)c1ccccc1C(=O)OCCCCCCCCCC | inactive | inactive | inactive | inactive | – | inactive | inactive | inactive
20 | CC(C)(C)c1cc([N+](=O)[O-])cc([N+](=O)[O-])c1O | 15.3 µM (active) | 13.6 µM (active) | 15.3 µM (active) | 15.3 µM (active) | – | – | 17.2 µM (active) | inactive
21 | CC(C)N(CCC(C(N)=O)(c1ccccc1)c1ccccn1)C(C)C (stereo not given) | inactive | inactive | inactive | inactive | – | – | inactive | inactive
22 | Cc1cc(=O)[nH]o1 | inactive | inactive | inactive | inactive | – | – | – | –
23 | CCOP(O)OCC | inactive | inactive | inactive | inactive | – | – | – | inactive
24 | C=CCN1CC[C@]23c4c5ccc(O)c4O[C@H]2C(=O)CC[C@@]3(O)[C@H]1C5 | inactive | inactive | inactive | inactive | – | inactive | – | –
25 | CCOP(=S)(OCC)SCSCC | inactive | inactive | inactive | inactive | – | – | – | –
26 | C=CC(=O)OC | inactive | inactive | inactive | inactive | – | – | inactive | inactive
27 | CC(Cl)C(C)Cl (stereo not given) | inactive | inactive | inactive | inactive | inactive | inactive | – | –
